For ten molecules, growth inhibition results are on record in PubChem BioAssay (NCI).

Assay [1] in a line: NCI Yeast Anticancer Drug Screen. Data for the rad50 strain (AID 155).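 Also: 0% = growth of vehicle-only cultures of the same strain.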 The following applies: S. cerevisiae rad50 strain growth inhibition, hits give high values. The essentials:
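Inhibition values express reduced yeast growth in compound-treated cultures relative to vehicle-treated controls.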

Assay [2] in a line: NCI Yeast Anticancer Drug Screen. Data for the mec2-1 strain (AID 157). To be noted: S. cerevisiae mec2-1 strain, hits give high values. An outline of the steps: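 Readout is yeast growth inhibition, normalised to vehicle-treated controls, in the mec2-1 strain exposed to compound.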
Assay [3] is described as follows: NCI Yeast Anticancer Drug Screen. Data for the sgs1 mgt1 strain (AID 161).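 Also: 0% = growth of cultures given vehicle only.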 To be noted: S. cerevisiae sgs1 mgt1 strain, hits give high values. The essentials:
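Growth of a repair-deficient yeast mutant was monitored after compound treatment and expressed as inhibition relative to vehicle-treated cultures.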

The nature of assay [4]: NCI Yeast Anticancer Drug Screen. Data for the cln2 rad14 strain (AID 165).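 Also: 0% = growth equal to vehicle treated cultures.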 The following applies: S. cerevisiae cln2 rad14 strain, hits give high values. The essentials:
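Relative to vehicle controls, growth inhibition of compound-treated cln2 rad14 yeast was recorded.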

Assay [5] in a line: NCI Yeast Anticancer Drug Screen. Data for the bub3 strain (AID 167). To be noted: S. cerevisiae bub3 mutant strain, hits give high values. An outline of the steps: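 Steps: expose the mutant yeast strain to compound; grow alongside vehicle-treated cultures; measure growth; express inhibition against the vehicle cultures.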
Assay [6] in a line: NCI Yeast Anticancer Drug Screen. Data for the mlh1 rad18 strain (AID 175). To be noted: S. cerevisiae mlh1 rad18 strain growth inhibition, hits give high values. An outline of the steps:
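Test agents were incubated with a yeast strain of defined genotype (DNA damage repair defect). Inhibition of growth was derived by comparison with vehicle-exposed cultures.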

[7] abbreviates: at 5.0 µM (retest, dose inferred, filed as 0.5).
[8] abbreviates: at 50.0 µM (retest, dose inferred, filed as 5.0).

SMILES strings stand for the structures. This is part of a sample that, as a whole, favours compounds with a hit. Of some 79,000 tested, about 15% had one in any assay. Values without a mark were called inactive. Calls of active or inactive are those of the source. Rule as the data show it: active = growth inhibition above about 70%; inactive = the rest.

Take `CCCC/C(=N/Nc1ccc([N+](=O)[O-])cc1)C(=O)O`: the growth inhibition in assay [1] (setting [7]) is 14%; in assay [1] (setting [8]), 97% (active); in assay [1] (at 50.0 µM), 71.5% (active); in assay [2] (setting [7]), 8%; in assay [2] (setting [8]), 95% (active); in assay [2] (at 50.0 µM), 24.3%. The growth inhibition is 14% in assay [3] (setting [7]); 97% (active) in assay [3] (setting [8]); 75% (active) in assay [3] (at 50.0 µM); -3% in assay [4] (setting [7]); 60% in assay [4] (setting [8]); 24.5% in assay [4] (at 50.0 µM). Moreover, the growth inhibition is 18% in assay [5] (setting [7]); 98% (active) in assay [5] (setting [8]); 82% (active) in assay [5] (at 50.0 µM); 21% in assay [6] (setting [7]); 98% (active) in assay [6] (setting [8]); 57.4% in assay [6] (at 50.0 µM).
Consider `COc1ccc2cc(Br)ccc2c1`, for which the growth inhibition in assay [1] (setting [7]) was 4%; in assay [1] (setting [8]), -25%; in assay [1] (at 50.0 µM), 10.3%; in assay [2] (setting [7]), 6%; in assay [2] (setting [8]), -2%; in assay [2] (at 50.0 µM), 5.1%. Further, the growth inhibition is 2% in assay [3] (setting [7]); 1% in assay [3] (setting [8]); 9.85% in assay [3] (at 50.0 µM); 8% in assay [4] (setting [7]); -2% in assay [4] (setting [8]); -10.4% in assay [4] (at 50.0 µM). In addition, the growth inhibition in assay [5] (setting [7]) was 32%; in assay [5] (setting [8]), 6%; in assay [5] (at 50.0 µM) it was -0.55%; in assay [6] (setting [7]), 4%; in assay [6] (setting [8]), -2%; in assay [6] (at 50.0 µM), 17.2%.
On to `CN(C)c1ccc(/C=C/c2ccnc3ccccc23)cc1Cl`, for which the growth inhibition in assay [1] (setting [7]) was 23%; in assay [1] (setting [8]), 95% (active); in assay [1] (at 50.0 µM) it was -10.1%; in assay [2] (setting [7]), 4%; in assay [2] (setting [8]) it was 97% (active); in assay [2] (at 50.0 µM), -4.1%. Further, the growth inhibition in assay [3] (setting [7]) is 0%; in assay [3] (setting [8]), 97% (active); in assay [3] (at 50.0 µM), 66.8%; in assay [4] (setting [7]), -6%; in assay [4] (setting [8]), 94% (active); in assay [4] (at 50.0 µM), -12.6%. Also, the growth inhibition in assay [5] (setting [7]) is 2%; in assay [5] (setting [8]), 97% (active); in assay [5] (at 50.0 µM), 29.4%; in assay [6] (setting [7]), -3%; in assay [6] (setting [8]), 95% (active); in assay [6] (at 50.0 µM), 5.25%.
As for `CCOC(=O)CN1CCC(C(=O)CC2(O)C3(Cl)C4(Cl)C5(Cl)C(Cl)(Cl)C6(Cl)C4(Cl)C2(Cl)C6(Cl)C53Cl)CC1` (stereo not given), the growth inhibition was 30% in assay [1] (setting [7]); 98% (active) in assay [1] (setting [8]); 98.8% (active) in assay [1] (at 50.0 µM); 2% in assay [2] (setting [7]); 99% (active) in assay [2] (setting [8]); 99.2% (active) in assay [2] (at 50.0 µM). The growth inhibition is 51% in assay [3] (setting [7]); 99% (active) in assay [3] (setting [8]); 50.5% in assay [3] (at 50.0 µM); 58% in assay [4] (setting [7]); 98% (active) in assay [4] (setting [8]); 98.5% (active) in assay [4] (at 50.0 µM). Moreover, the growth inhibition in assay [5] (setting [7]) was 20%; in assay [5] (setting [8]) it was 98% (active); in assay [5] (at 50.0 µM), 99.1% (active); in assay [6] (setting [7]) it was 62%; in assay [6] (setting [8]), 99% (active); in assay [6] (at 50.0 µM), 98.8% (active).
On to `Cc1cc(Nc2ccc(O)c(CN3CCN(Cc4cc(Nc5cc(C)nc(N)n5)ccc4O)CC3)c2)nc(N)n1`, for which the growth inhibition was 8% in assay [1] (setting [7]); 95% (active) in assay [1] (setting [8]); 97.5% (active) in assay [1] (at 50.0 µM); 6% in assay [2] (setting [7]); 96% (active) in assay [2] (setting [8]); 96.9% (active) in assay [2] (at 50.0 µM). Moreover, the growth inhibition was 5% in assay [3] (setting [7]); 96% (active) in assay [3] (setting [8]); 97.5% (active) in assay [3] (at 50.0 µM); 12% in assay [4] (setting [7]); 94% (active) in assay [4] (setting [8]); 89.7% (active) in assay [4] (at 50.0 µM). Also, the growth inhibition in assay [5] (setting [7]) was 9%; in assay [5] (setting [8]), 95% (active); in assay [5] (at 50.0 µM), 95.4% (active); in assay [6] (setting [7]) it was 7%; in assay [6] (setting [8]) it was 97% (active); in assay [6] (at 50.0 µM), 97.5% (active).
For `COC(=O)C1(NC(=O)C(CC(=O)OCc2ccccc2)NC(=O)OCc2ccccc2)CCCCCC1` (stereo not given), the growth inhibition in assay [1] (setting [7]) is 3%; in assay [1] (setting [8]), 30%; in assay [1] (at 50.0 µM), 63%; in assay [2] (setting [7]), -1%; in assay [2] (setting [8]), 41%; in assay [2] (at 50.0 µM) it was 8.9%. Besides, the growth inhibition is -12% in assay [3] (setting [7]); 25% in assay [3] (setting [8]); 50.3% in assay [3] (at 50.0 µM); -2% in assay [4] (setting [7]); 47% in assay [4] (setting [8]); 71.5% (active) in assay [4] (at 50.0 µM). Moreover, the growth inhibition in assay [5] (setting [7]) was -22%; in assay [5] (setting [8]), 66%; in assay [5] (at 50.0 µM), 56.8%; in assay [6] (setting [7]) it was -3%; in assay [6] (setting [8]), 64%; in assay [6] (at 50.0 µM) it was 59.1%.
`CS(=O)(=O)OCC(COS(C)(=O)=O)C(c1ccccc1)c1ccccc1Br` (stereo not given): the growth inhibition was 12% in assay [1] (setting [7]); 34% in assay [1] (setting [8]); 28.4% in assay [1] (at 50.0 µM); 7% in assay [2] (setting [7]); 29% in assay [2] (setting [8]); 36% in assay [2] (at 50.0 µM). Also, the growth inhibition in assay [3] (setting [7]) is 14%; in assay [3] (setting [8]), 47%; in assay [3] (at 50.0 µM), 37.1%; in assay [4] (setting [7]), 16%; in assay [4] (setting [8]) it was 44%; in assay [4] (at 50.0 µM), 13.1%. Also, the growth inhibition was -1% in assay [5] (setting [7]); 16% in assay [5] (setting [8]); 5.4% in assay [5] (at 50.0 µM); 7% in assay [6] (setting [7]); 51% in assay [6] (setting [8]); 56.2% in assay [6] (at 50.0 µM).
Regarding `c1csc(-c2nnc(C34CC5CC(CC(C5)C3)C4)o2)c1`, the growth inhibition is -31% in assay [1] (setting [7]); 93% (active) in assay [1] (setting [8]); 61.5% in assay [1] (at 50.0 µM); -12% in assay [2] (setting [7]); 95% (active) in assay [2] (setting [8]); 55.3% in assay [2] (at 50.0 µM). In addition, the growth inhibition in assay [3] (setting [7]) is -24%; in assay [3] (setting [8]), 97% (active); in assay [3] (at 50.0 µM), 83.3% (active); in assay [4] (setting [7]), -2%; in assay [4] (setting [8]), 76% (active); in assay [4] (at 50.0 µM), 7.3%. Also, the growth inhibition is -10% in assay [5] (setting [7]); 98% (active) in assay [5] (setting [8]); 86.3% (active) in assay [5] (at 50.0 µM); -12% in assay [6] (setting [7]); 98% (active) in assay [6] (setting [8]); 65.3% in assay [6] (at 50.0 µM).
Turning to `O=[N+]([O-])c1nccn1CCCNCCCn1ccnc1[N+](=O)[O-]`, the growth inhibition in assay [1] (setting [7]) was 27%; in assay [1] (setting [8]), 28%; in assay [1] (at 50.0 µM), 0.45%; in assay [2] (setting [7]), 0%; in assay [2] (setting [8]), -2%; in assay [2] (at 50.0 µM) it was 1.2%. For the same molecule, the growth inhibition in assay [3] (setting [7]) was 15%; in assay [3] (setting [8]), 26%; in assay [3] (at 50.0 µM), -6.7%; in assay [4] (setting [7]), 24%; in assay [4] (setting [8]) it was 17%; in assay [4] (at 50.0 µM), -20.1%. Further, the growth inhibition in assay [5] (setting [7]) was 8%; in assay [5] (setting [8]) it was 14%; in assay [5] (at 50.0 µM) it was -14.9%; in assay [6] (setting [7]), 24%; in assay [6] (setting [8]), 20%; in assay [6] (at 50.0 µM) it was 21.1%.
In the case of `COc1cc(Nc2ccc(O)cc2)c2ncccc2c1`, the growth inhibition was 34% in assay [1] (setting [7]); 93% (active) in assay [1] (setting [8]); 94.9% (active) in assay [1] (at 50.0 µM); 18% in assay [2] (setting [7]); 97% (active) in assay [2] (setting [8]); 69.2% in assay [2] (at 50.0 µM). Besides, the growth inhibition was 16% in assay [3] (setting [7]); 97% (active) in assay [3] (setting [8]); 94.7% (active) in assay [3] (at 50.0 µM); 5% in assay [4] (setting [7]); 89% (active) in assay [4] (setting [8]); 21.1% in assay [4] (at 50.0 µM). Also, the growth inhibition was 7% in assay [5] (setting [7]); 94% (active) in assay [5] (setting [8]); 45.3% in assay [5] (at 50.0 µM); 33% in assay [6] (setting [7]); 96% (active) in assay [6] (setting [8]); 94.5% (active) in assay [6] (at 50.0 µM).
